This note sets out measurements from PubChem BioAssay (Tox21).

Each structure is given as a SMILES string. Results filed as inconclusive are left out. Unmarked numbers belong to inactive results. Activity calls are given as the source filed them. Unless noted, calls follow the shape of the dose curve; as a rule, active = well fitted curve in the direction sought with a large enough effect in the repeat runs; inconclusive = weak or mixed curves; inactive = no such curve, though single readings can be large; an effect the other way counts as inactive or inconclusive.

The nature of assay [1]: qHTS assay to identify small molecule agonists of the peroxisome proliferator-activated receptor delta (PPARd) signaling pathway - cell viability counter screen (AID 743211). Also: % is scaled to controls: 0 for no effect and ±100 for the full control effect; nearly all actives have a fitted effect of over 55% in size. The essentials:
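PPARd-bla HEK293H cells (UAS-beta-lactamase reporter) were treated with compounds for 17 h at 37 C. Viability was then read in the same wells by CellTiter-Glo luminescence after 30 min at room temperature.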
(qHTS replaces the single test concentration by a dilution series.)

Assay [2] concerns the target Peroxisome proliferator-activated receptor delta (Homo sapiens) (UniProt Q03181). Briefly: qHTS assay to identify small molecule agonists of the peroxisome proliferator-activated receptor delta (PPARd) signaling pathway (AID 743212; calls by dose curve; also: % is scaled to controls: 0 for no effect and ±100 for the full control effect). The essentials:
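Beta-lactamase reporter readout: a ratiometric FRET signal from the LiveBLAzer substrate after 2 h at room temperature. Compound exposure at 37 °C in PPARδ-bla HEK293H cells driven by an upstream activator sequence.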

Assay [3] in a line: qHTS assay to identify small molecule antagonists of the peroxisome proliferator-activated receptor delta (PPARd) signaling pathway - cell viability counter screen (AID 743213). Also: % is scaled to controls: 0 for no effect and ±100 for the full control effect; nearly all actives have a fitted effect of over 50% in size. The essentials: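 Agonist-stimulated (L165041, 300 nM final) HEK293H PPARd UAS-bla cells are exposed to compounds for 17 h at 37 C, and ATP-based luminescence (CellTiter-Glo) from the same wells reports cytotoxicity.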

Assay [4] addresses Peroxisome proliferator-activated receptor delta (Homo sapiens) (UniProt Q03181). The assay is described as follows: qHTS assay to identify small molecule antagonists of the peroxisome proliferator-activated receptor delta (PPARd) signaling pathway (AID 743215; active = well fitted inhibition curve with a large enough effect in the signal ratio in the repeat runs, not every such curve was filed as active; the % refers to the signal ratio; also: series mostly up to about 62 µM; % is scaled to controls: 0 for no effect and ±100 for the full control effect). The procedure, abridged:
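Plated HEK293H PPARd-bla cells rested 5 h at 37 C and 5% CO2. Compound, then agonist L165041 at 300 nM final, was added; 17 h at 37 C followed. Substrate loading, 2 h room temperature, fluorescence measured.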

Assay [5] can be described thus: qHTS assay to identify small molecule agonists of the farnesoid-X-receptor (FXR) signaling pathway - cell viability counter screen (AID 743218). Also: nearly all actives have a fitted effect of over 45% in size. Also: potency is read from the fitted curve at half-maximal effect. The essentials: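 Viability of FXR-bla HEK 293T cells is measured by ATP-based CellTiter-Glo luminescence following 16 h compound treatment at 37 C and a prior 2 h room-temperature beta-lactamase substrate step.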
Assay [6] can be described thus: qHTS assay to identify small molecule antagonists of the farnesoid-X-receptor (FXR) signaling pathway - cell viability counter screen (AID 743221; active = well fitted cell-killing curve with a large enough effect in the repeat runs, not every such curve was filed as active; also: % is scaled to controls: 0 for no effect and ±100 for the full control effect; nearly all actives have a fitted effect of over 50% in size). The essentials:
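FXR-UAS-bla HEK 293T cells were treated with test compounds plus chenodeoxycholic acid (50 uM final) for 16 h at 37 C. Cell viability in the same wells was then read as CellTiter-Glo luminescence after 30 min at room temperature.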

Assay [7] deals with Vitamin D3 receptor (Homo sapiens) (UniProt P11473). The assay is described as follows: qHTS assay to identify small molecule agonists of the vitamin D receptor (VDR) signaling pathway (AID 743222; calls by dose curve; also: % is scaled to controls: 0 for no effect and ±100 for the full control effect). The procedure, abridged:
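Fluorescence from cleaved LiveBLAzer B/G FRET substrate served as readout. VDR-bla cells had been treated 16 h at 37C with test compounds in DMSO, following a 4 h settling period, and substrate was loaded for 2 h at RT.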

Assay [8] in a line: qHTS assay to identify small molecule agonists of the vitamin D receptor (VDR) signaling pathway - cell viability counter screen (AID 743224). Also: nearly all actives have a fitted effect of over 50% in size. Also: potency is read from the fitted curve at half-maximal effect. The essentials: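 Compounds were pin-transferred onto VDR-bla cells plated 4 h earlier; following 16 h incubation at 37C, cell viability was quantified by CellTiter-Glo luminescence after 30 min at room temperature.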
Assay [9] in a line: qHTS assay to identify small molecule antagonists of the vitamin D receptor (VDR) signaling pathway - cell viability counter screen (AID 743225). Also: % is scaled to controls: 0 for no effect and ±100 for the full control effect; nearly all actives have a fitted effect of over 50% in size. The essentials:
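VDR-bla HEK 293T cells, 4 h pre-incubation at 37C, then compound plus 1-alpha,25-dihydroxyvitamin D3 (3 nM final) for 16 h. After the beta-lactamase FRET read, CellTiter-Glo was added to the same wells; luminescence after 30 min at room temperature.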

Assay [10] in a line: qHTS assay to identify small molecule agonists of the NFkB signaling pathway - cell viability counter screen (AID 1159515; calls by dose curve; also: series mostly up to about 61 µM; % is scaled to controls: 0 for no effect and ±100 for the full control effect; nearly all actives have a fitted effect of over 55% in size). The essentials:
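Parallel cytotoxicity counter screen in ME-180 cells carrying an NFkB-response-element beta-lactamase reporter, 2,000 cells/well. Compound exposure lasted 5 hr at 37 C, 5% CO2. Cell viability was quantified by CellTiter-Glo luminescence.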

Assay [11] can be described thus: qHTS assay to identify small molecule agonists of the endoplasmic reticulum stress response signaling pathway - cell viability counter screen (AID 1159517; calls by dose curve). The essentials:
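ESRE-bla HeLa cells (1,500/well) were plated overnight at 37 C and exposed to compounds for 5 hr. After the 2 hr beta-lactamase substrate read, CellTiter-Glo went into the same wells, and luminescence was read after 30 min at room temperature.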

Assay [12] can be described thus: qHTS assay to identify small molecule antagonists of the retinoid-related orphan receptor gamma (ROR-gamma) signaling pathway - cell viability counter screen (AID 1159520). The procedure, abridged: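 Cytotoxicity was read from cellular ATP (CellTiter-Glo luminescence) after 16 hr at 37 C with 1 uM doxycycline induction. The inducer was added 2 hr after compound transfer to Tet-on ROR gamma CHO cells.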

In assay [13] the target is Nuclear receptor ROR-gamma (Homo sapiens) (UniProt P51449). The assay is described as follows: qHTS assay to identify small molecule antagonists of the retinoid-related orphan receptor gamma (ROR-gamma) signaling pathway (AID 1159521). The procedure, abridged: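 Tet-on RORγ CHO cells carrying a ROR response element–luciferase reporter were pretreated with compounds for 2 h, then induced with 1 uM (final) doxycycline hyclate for 16 h at 37 C. Antagonism was read as decreased ONE-Glo luminescence.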

Assay [14] can be described thus: qHTS assay to identify small molecule agonists of the AP-1 signaling pathway - cell viability counter screen (AID 1159525; calls by dose curve; also: nearly all actives have a fitted effect of over 55% in size). The essentials: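 Intracellular ATP by Cell Titer Glo luminescence (30 min, RT) in the same ME-180 AP-1-bla wells after the 5 h compound exposure at 37 °C. Normalised to tetra n-octyl ammonium bromide and DMSO controls.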
Assay [15] is described as follows: qHTS assay to identify small molecule agonists of the AP-1 signaling pathway (AID 1159526; calls by dose curve; also: % is scaled to controls: 0 for no effect and ±100 for the full control effect).
The target in assay [16] is Retinoic acid receptor RXR-alpha (Homo sapiens) (UniProt P19793). Briefly: qHTS assay to identify small molecule agonists of the RXR signaling pathway (AID 1159527; calls by dose curve; also: % is scaled to controls: 0 for no effect and ±100 for the full control effect; nearly all actives have a fitted effect of over 35% in size). The essentials: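 GeneBLAzer RXR-alpha-UAS-bla HEK 293T cells in medium with 2% charcoal-stripped FBS, pre-incubated 5 hr at 37 C, then exposed to compounds 16 hr. Beta-lactamase reporter read by FRET substrate, 2 hr room temperature, 460/530 nm emission.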

The target in assay [17] is Vitamin D3 receptor (Homo sapiens) (UniProt P11473). Briefly: qHTS assay to identify small molecule antagonists of the vitamin D receptor (VDR) signaling pathway (AID 743223; active = well fitted inhibition curve with a large enough effect in the signal ratio in the repeat runs, not every such curve was filed as active; the % refers to the signal ratio; also: potency is read from the fitted curve at half-maximal effect). The essentials:
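VDR-bla cells were plated, incubated 4 h at 37C, then given compound and 1alpha,25-dihydroxyvitamin D3 (3 nM final). After 16 h at 37C, LiveBLAzer B/G FRET substrate was added for 2 h at room temperature and fluorescence read.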

Assay [18] deals with Bile acid receptor (Homo sapiens) (UniProt Q96RI1). The assay is described as follows: qHTS assay to identify small molecule antagonists of the farnesoid-X-receptor (FXR) signaling pathway (AID 743217; active = well fitted inhibition curve with a large enough effect in the signal ratio in the repeat runs, not every such curve was filed as active; the % refers to the signal ratio; also: % is scaled to controls: 0 for no effect and ±100 for the full control effect). The procedure, abridged: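 Screen of the Tox21 10K library in quantitative HTS format using FXR-UAS-bla HEK 293T reporter cells. Agonist chenodeoxycholic acid, 50 uM final, added with compounds; 16 h incubation at 37 °C; beta-lactamase FRET fluorescence measured.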

For assay [19] the target is unchanged. Briefly: qHTS assay to identify small molecule agonists of the farnesoid-X-receptor (FXR) signaling pathway (AID 743220; active = well fitted activation curve with a large enough effect in the signal ratio in the repeat runs, not every such curve was filed as active; the % refers to the signal ratio; also: % is scaled to controls: 0 for no effect and ±100 for the full control effect). The procedure, abridged:
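FXR-UAS-bla HEK 293T cells carrying a UAS-driven beta-lactamase reporter were plated for 5 h at 37C/5% CO2, then exposed to DMSO-dissolved Tox21 10K compounds for 16 h at 37C. A LiveBLAzer B/G FRET substrate was loaded for 2 h at room temperature before fluorescence reading.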

Assay [20] in a line: qHTS assay to identify small molecule agonists of the endoplasmic reticulum stress response signaling pathway (AID 1159516; active = well fitted activation curve with a large enough effect in the signal ratio in the repeat runs, not every such curve was filed as active; the % refers to the signal ratio; also: % is scaled to controls: 0 for no effect and ±100 for the full control effect). The essentials:
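Using a HeLa line with an ESRE-driven beta-lactamase gene, agonist activity was measured by FRET substrate fluorescence (460 and 530 nm emission) after cells were treated with compounds for 5 hr at 37 C and 5% CO2.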

Chain of Peroxisome proliferator-activated receptor delta (Homo sapiens) (Q03181 whole entry, looked up): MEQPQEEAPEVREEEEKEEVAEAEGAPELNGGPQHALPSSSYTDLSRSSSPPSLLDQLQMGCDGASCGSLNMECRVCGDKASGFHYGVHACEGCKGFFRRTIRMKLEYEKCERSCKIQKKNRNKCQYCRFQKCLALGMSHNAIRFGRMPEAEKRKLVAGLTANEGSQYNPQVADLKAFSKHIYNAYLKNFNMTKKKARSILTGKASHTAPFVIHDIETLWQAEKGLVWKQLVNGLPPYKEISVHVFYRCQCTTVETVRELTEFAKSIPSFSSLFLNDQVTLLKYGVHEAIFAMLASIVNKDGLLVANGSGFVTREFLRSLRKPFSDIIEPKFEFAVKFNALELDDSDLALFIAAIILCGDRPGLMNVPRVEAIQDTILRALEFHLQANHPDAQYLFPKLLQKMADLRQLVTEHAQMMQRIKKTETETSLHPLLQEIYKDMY
Chain of Vitamin D3 receptor (Homo sapiens) (P11473 whole entry, looked up): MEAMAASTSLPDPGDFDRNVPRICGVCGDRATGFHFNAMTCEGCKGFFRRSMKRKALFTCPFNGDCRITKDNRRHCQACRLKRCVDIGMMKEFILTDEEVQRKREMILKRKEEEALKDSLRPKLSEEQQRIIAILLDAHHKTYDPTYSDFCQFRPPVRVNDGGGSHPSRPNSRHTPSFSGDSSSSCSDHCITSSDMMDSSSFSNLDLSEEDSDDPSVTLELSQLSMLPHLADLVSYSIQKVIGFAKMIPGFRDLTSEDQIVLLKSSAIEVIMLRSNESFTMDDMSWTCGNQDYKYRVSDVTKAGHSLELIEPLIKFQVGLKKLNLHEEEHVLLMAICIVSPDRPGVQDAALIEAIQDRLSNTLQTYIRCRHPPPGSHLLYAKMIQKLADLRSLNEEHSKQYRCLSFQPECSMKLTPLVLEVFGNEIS
Chain of Bile acid receptor (Homo sapiens) (Q96RI1 whole entry, looked up): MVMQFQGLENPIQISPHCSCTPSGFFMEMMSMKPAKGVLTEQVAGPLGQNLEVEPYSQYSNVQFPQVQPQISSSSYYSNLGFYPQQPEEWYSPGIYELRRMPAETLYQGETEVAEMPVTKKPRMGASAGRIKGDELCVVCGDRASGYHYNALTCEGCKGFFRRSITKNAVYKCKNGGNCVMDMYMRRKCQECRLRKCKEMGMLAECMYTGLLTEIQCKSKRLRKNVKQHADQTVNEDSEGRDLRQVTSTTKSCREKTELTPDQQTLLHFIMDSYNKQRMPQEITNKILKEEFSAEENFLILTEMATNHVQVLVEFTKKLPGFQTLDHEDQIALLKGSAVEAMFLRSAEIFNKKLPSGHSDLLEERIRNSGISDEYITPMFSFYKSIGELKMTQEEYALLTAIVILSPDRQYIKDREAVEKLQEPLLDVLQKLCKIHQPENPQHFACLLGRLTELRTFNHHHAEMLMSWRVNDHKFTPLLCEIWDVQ
Chain of Retinoic acid receptor RXR-alpha (Homo sapiens) (P19793 whole entry, looked up): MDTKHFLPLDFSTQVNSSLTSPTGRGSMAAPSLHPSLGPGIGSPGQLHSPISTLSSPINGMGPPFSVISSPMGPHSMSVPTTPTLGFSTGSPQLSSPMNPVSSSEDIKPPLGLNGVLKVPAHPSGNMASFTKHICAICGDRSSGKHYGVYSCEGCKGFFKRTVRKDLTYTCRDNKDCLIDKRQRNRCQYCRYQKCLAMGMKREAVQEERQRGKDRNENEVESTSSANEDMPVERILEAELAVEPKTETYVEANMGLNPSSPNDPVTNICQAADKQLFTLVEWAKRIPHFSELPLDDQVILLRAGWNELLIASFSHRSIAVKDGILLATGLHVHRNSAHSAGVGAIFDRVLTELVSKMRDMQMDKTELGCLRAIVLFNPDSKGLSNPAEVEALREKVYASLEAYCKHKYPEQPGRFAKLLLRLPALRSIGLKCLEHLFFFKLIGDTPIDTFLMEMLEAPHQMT

`CCCCCCCCCCCC(=O)OCC(C)OC(=O)CCCCC(=O)O` (stereo not given): the Potency entry in [1], in [2], in [3], in assay [4], in assay [5] and in assay [6] was “inactive” each time. Also, the Potency entry in assay [7], in assay [8], in assay [9], in assay [10], in assay [11] and in assay [12] was “inactive” in each case. In addition, the Potency entry in assay [13], in [14], in assay [15] and in [16] was “inactive” in each case.
In the case of `NC[C@H]1O[C@H](O[C@H]2[C@H](O[C@@H]3O[C@H](CO)[C@@H](O)[C@H]3O)C(O)[C@H](N)C[C@@H]2N)[C@H](N)[C@@H](O)[C@@H]1O` (stereo not given in full), the activity change, negative = cytotoxicity in assay [1] is 8.47% [at 13.2 µM]; in [6], 8.66% [at 13.2 µM]; in assay [11], -1.85% [at 6.95 µM]. The viability change, negative = cytotoxic in [3] is -6.55% [at 13.7 µM]; in assay [5] it was 5.37% [at 13.2 µM]; in assay [9], -0.622% [at 6.95 µM]; in [14], 9.44% [at 6.97 µM]. Also, in [10], the activity, negative = cytotoxic is 0.788% [at 6.95 µM]. The activity, negative = cytotoxicity in assay [12] is 4.86% [at 8.39 µM]. Moreover, the activity change, negative = inhibition in assay [13] was 9.94% [at 8.39 µM]. Also, the figures for the activation in [15] and in assay [16] were -3.58% [at 6.97 µM] and 5.85% [at 6.98 µM], respectively.
Regarding `CCN(CCN)c1cccc(C)c1`, the Potency result in [1], in assay [3], in assay [5], in assay [6], in [7] and in assay [17] was “inactive” in each case. The Potency result in assay [8], in assay [9], in [10], in assay [11], in assay [12] and in assay [13] was “inactive” each time. The Potency result in [14] and in [15] was “inactive” each time.
Regarding `CC(C)(c1cc(Br)c(OCC(Br)CBr)c(Br)c1)c1cc(Br)c(OCC(Br)CBr)c(Br)c1` (stereo not given), the Potency result in assay [1], in [4], in assay [5], in assay [6], in assay [7] and in [17] was “inactive” throughout. The Potency result in assay [9], in [10], in [11], in assay [12], in assay [13] and in [15] was “inactive” in each case. Besides, the Potency result in assay [16] was “inactive”.
Consider `CNc1ccc([N+](=O)[O-])cc1`, for which the Potency result in assay [3], in assay [6], in assay [8], in [9], in assay [10] and in assay [11] was “inactive” throughout. The Potency entry in assay [12], in assay [13], in [14], in [15] and in assay [16] was “inactive” in each case. Moreover, the Potency in assay [5] was 27.6 µM (active).
With `O=C(O)Cc1ccccc1Nc1c(Cl)cccc1Cl`, the Potency result in assay [1], in assay [2], in assay [3], in [4], in [18] and in [5] was “inactive” in each case. Besides, the Potency entry in [19], in [7], in [8], in [9], in assay [10] and in [11] was “inactive” throughout. Moreover, the Potency entry in assay [12], in assay [13], in [14] and in assay [15] was “inactive” in each case.
Regarding `Oc1c(I)cc(Cl)c2cccnc12`, the Potency result in assay [5], in [6], in [9], in assay [10] and in assay [20] was “inactive” each time. For the same molecule, the results for the Potency in assay [17] and in [8] were 8.69 µM (active) and 5.49 µM (active), respectively.
As to `Cl[Si](Cl)(c1ccccc1)c1ccccc1`, the Potency result in assay [1], in assay [2], in assay [18], in assay [5], in assay [19] and in assay [6] was “inactive” in each case. Moreover, the Potency entry in [17], in assay [8], in [10], in assay [11], in assay [12] and in [13] was “inactive” throughout. Moreover, the Potency result in [14], in assay [15] and in [16] was “inactive” throughout.
